Test results taken from the supplement of paper PMC10127200.
Structures can show the parent of a compound that is named as a salt.

How the values were obtained:
Experiment in all cases: Euclidean distance of Cell Painting phenotypic profile (signed KS, 77 features) to DMSO centroid (dimensionless distance); 5 or 10 uM (library dependent); higher = stronger phenotypic change vs DMSO (phenoactivity)
Settings in all cases: 48 h
786-O = tested on: 786-O
Procedure, shortened: (§1)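 At 10 or 5 uM, as set by the library, and 0.1% DMSO final, compounds were applied for 48 h to five cancer lines and one healthy fibroblast line. Stained cells were imaged confocally at 20X in 9 fields per well, and Harmony extracted 77 features scored as signed Kolmogorov-Smirnov statistics against vehicle wells on the same plate. Profiles underwent plate-position correction, correlation weighting and replicate averaging at the top dose. Phenoactivity is the Euclidean distance from each such profile to the median vehicle profile.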

A549 = tested on: A549
Procedure, shortened: as §1

FB = tested on: FB
Procedure, shortened: as §1

HEPG2 = tested on: HEPG2
Procedure, shortened: as §1

OVCAR4 = tested on: OVCAR4
Procedure, shortened: as §1

| Structure (SMILES) | Euclidean distance (786-O) | Euclidean distance (A549) | Euclidean distance (FB) | Euclidean distance (HEPG2) | Euclidean distance (OVCAR4) |
| --- | --- | --- | --- | --- | --- |
| COc1cc(N)cn[n+]1-c1ccccc1 [Amezinium (methylsulfate)] | 1.39 | 0.864 | 0.801 | 0.523 | 1.16 |
| C[C@]12C=CC(=O)C=C1CC[C@H]1[C@@H]3C[C@@H](O)[C@](O)(C(=O)CO)[C@@]3(C)C[C@H](O)[C@@]12F [Triamcinolone] | 0.975 | 1.88 | 1.81 | 1.35 | 1.94 |
| COc1ccc2c(c1)c(CC(=O)OCC(=O)O)c(C)n2C(=O)c1ccc(Cl)cc1 [Acemetacin] | 0.932 | 0.994 | 1.09 | 0.526 | 1.57 |
| O=c1c(O)c(-c2ccc(O)cc2O)oc2cc(O)cc(O)c12 [Morin Hydrate] | 0.826 | 0.616 | 0.68 | 0.312 | 1.06 |
| Clc1ccc(COC(Cn2ccnc2)c2ccc(Cl)cc2Cl)c(Cl)c1 (stereo not given) [Miconazole Nitrate] | 1.25 | 1.35 | 0.864 | 0.872 | 0.979 |
| COc1ccc([C@@H]2Sc3ccccc3N(CCN(C)C)C(=O)[C@@H]2OC(C)=O)cc1 [Diltiazem HCl] | 0.663 | 1.04 | 0.788 | 0.773 | 0.53 |
| CNCCCC1c2ccccc2C=Cc2ccccc21 [Protriptyline hydrochloride] | 1.15 | 0.784 | 1.82 | 1.74 | 0.952 |
| CN[C@@H](C)C(=O)N[C@H](C(=O)N1CCC[C@H]1c1nc(C(=O)c2ccc(F)cc2)cs1)C1CCCCC1 | 1.14 | 1.17 | 1.22 | 1.51 | 2.13 |
| CC(C)(C)c1ccc(C(=O)CCCN2CCC(OC(c3ccccc3)c3ccccc3)CC2)cc1 [Ebastine] | 1.64 | 1.24 | 1.83 | 0.905 | 1.22 |
| C[C@]12C=CC(=O)N[C@@H]1CC[C@@H]1[C@@H]2CC[C@]2(C)[C@@H](C(=O)Nc3cc(C(F)(F)F)ccc3C(F)(F)F)CC[C@@H]12 [Dutasteride] | 1.17 | 1.7 | 1.03 | 0.422 | 1.01 |
| CCCCC1(COC(=O)CCC(=O)O)C(=O)N(c2ccccc2)N(c2ccccc2)C1=O [Suxibuzone] | 0.771 | 0.893 | 1.12 | 0.518 | 1.57 |
| O=c1c(-c2ccc(O)cc2)coc2cc(O[C@@H]3O[C@H](CO)[C@@H](O)[C@H](O)[C@H]3O)ccc12 [Daidzin] | 0.57 | 0.784 | 0.914 | 0.745 | 1.17 |
| Nc1ccncc1N [3.4-Diaminopyridine] | 1.58 | 1.24 | 1.38 | 0.828 | 1.15 |
| CN1[C@@H]2CC[C@H]1C[C@@H](OC(=O)c1c[nH]c3ccccc13)C2 [Tropisetron HCl] | 0.839 | 1.16 | 1.16 | 0.825 | 0.93 |
| CN1CCc2nc(C(=O)N[C@@H]3C[C@@H](C(=O)N(C)C)CC[C@@H]3NC(=O)C(=O)Nc3ccc(Cl)cn3)sc2C1 [Edoxaban] | 1.02 | 0.603 | 0.835 | 0.275 | 0.602 |
| Nc1ccc(S(=O)(=O)Nc2ccccn2)cc1 [Sulfapyridine] | 0.73 | 1.12 | 0.894 | 0.884 | 1.27 |
| COc1c(O)cc2c(c1O)[C@@H]1O[C@H](CO)[C@@H](O)[C@H](O)[C@H]1OC2=O [Bergenin] | 1.22 | 0.742 | 0.906 | 0.765 | 2.16 |
| CN(C)C(=N)NC(=N)N [Metformin HCl] | 1.61 | 0.837 | 1.26 | 0.474 | 1.78 |
